Shown are actives, neighbours in structure and some others; about 4.9% of the full set was active somewhere.
CSC inhib – blocks cancer stem cells. inhibition, % at 7.5 µM. cancer stem cell-like cells viability, luminescence. AID 2717. hit rate 1.1% among 300,000; in the data active means inhibition above about 75%; tested in HMLE shEcad cells
Mdm2-MdmX inh – human Mdm2/MdmX binding inhibition; O15151+Q00987; SaOS-2 split-luciferase Mdm2/MdmX complementation, luminescence; inhibition, % at 8 µM; hit rate 3% among 330,000;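 active means inhibition of at least 50% at 8 µM in the primary screen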
PP5 inh – inhibitors of human protein phosphatase 5 (PP5). purified PP5c, OMFP substrate fluorescence. hit rate 0.18% among 320,000. inhibition, % at 6.7 µM. P53041;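 active means inhibition above the campaign's mean inhibition across all tested compounds plus 3 SD, cut at about 9.5% in these data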;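 further: 0% = DMSO only and 100% = 100 µM cantharidin control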
Calb FLC – C. albicans growth modulation with fluconazole | C. albicans CaCi-2 (fluconazole-resistant clinical isolate) + fluconazole, Alamar Blue growth, 48 h | growth inhibition, % (test concentration not listed) | hit rate 0.57% among 300,000 | AID 1979;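 active means growth inhibition above about 58% in most replicates, limit read from the data, passing the limit was not always enough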;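 further: all wells also contain fluconazole at 8 µg/ml as a sub-toxic cotreatment; 0% = median of DMSO wells and 100% = median of geldanamycin control wells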
PP1 inh – PP1-alpha (human) inhibition in PP5 counter-screen; P62136; hit rate 0.9% among 320,000; inhibition, % at 6.7 µM; AID 2235; purified PP1alpha, OMFP fluorescence;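 active means inhibition above the mean inhibition of all tested compounds plus 3 SD, computed separately for each screening campaign, cut at about 15% in these data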
Target sequence (P62136 whole entry, looked up): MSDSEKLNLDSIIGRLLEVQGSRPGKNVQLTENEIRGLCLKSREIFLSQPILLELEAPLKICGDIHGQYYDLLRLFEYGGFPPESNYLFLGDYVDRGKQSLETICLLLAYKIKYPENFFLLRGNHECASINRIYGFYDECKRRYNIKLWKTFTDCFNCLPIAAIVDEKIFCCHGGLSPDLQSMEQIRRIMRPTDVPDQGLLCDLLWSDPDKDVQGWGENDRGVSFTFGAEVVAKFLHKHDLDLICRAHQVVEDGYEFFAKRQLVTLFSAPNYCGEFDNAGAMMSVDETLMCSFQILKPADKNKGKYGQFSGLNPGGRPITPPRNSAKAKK
Beta cell apopt – beta cell apoptosis inhibition; hit rate 0.8% among 300,000; protection from apoptosis, % (no concentration beside the values); INS-1E cytokine-induced death, ATP luminescence, 48 h; percent of positive-control rescue, neutral wells zero;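 active means Every replicate reaches about 75%, or at least half do and their mean reaches it too, limit read from the data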;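 further: 0% = cytokine-treated negative control wells and 100% = positive control rescue; higher means more ATP so stronger rescue from cytokine killing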
PP1 confirm – confirmation of human PP1 phosphatase inhibitors; inhibition, % at 6.7 µM; shares compounds with PP1 inh; purified PP1alpha, OMFP substrate fluorescence; hit rate 52% among 1,900;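 active means mean PP1 inhibition above a set limit taken from the earlier primary screen, cut at about 15% in these data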
PP5 inh counter – PP5 phosphatase inhibition, counter-screen for PP1 inhibitors | shares compounds with PP1 inh | purified PP5c, OMFP fluorescence | inhibition, % at 6.7 µM | hit rate 4% among 1,900;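 active means mean PP5 inhibition over triplicate wells above about 9.5% taken from the earlier PP1 screen, limit read from the data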
* marks the source's active call; other numbers are inactive results; ? = inconclusive; . = no result shown.

SMILES	CSC inhib	Mdm2-MdmX inh	PP5 inh	Calb FLC	PP1 inh	Beta cell apopt	PP1 confirm	PP5 inh counter
COCc1nc2ccccc2n1Cc1c(F)cccc1Cl	-15	-16	0	17	1	-8	.	.
O=C(O)CSc1nnc(COc2ccc(Br)cc2)n1-c1ccccc1	1	6	2	0	31*	.	3	2
CCOC(=O)CSc1ccc2nnc(CCNS(=O)(=O)c3ccc(C)cc3)n2n1	-6	12	-3	-2	3	1	.	.
CCn1ncc(Br)c1C(=O)Nc1ccccc1C(F)(F)F	-1	19	-1	-3	-1	-4	.	.
O=C(CCN1C(=O)/C(=C/c2ccccc2Cl)SC1=S)NC1C=CS(=O)(=O)C1 (stereo not drawn)	-24	46	-1	-1	24*	-12	24*	-1
Cc1c(CCOC(=O)c2ccc(Cl)cc2Cl)sc[n+]1CC(=O)c1ccc(Br)cc1	19	-13	.	.	.	26	.	.
COc1cccc2c(=O)c3cccc(N)c3[nH]c12	-6	17	1	-8	20*	-3	19*	13*
C[C@H](O)[C@@]1(O)CC[C@H]2[C@@H]3CC[C@@H]4C[C@H](O)CC[C@]4(C)[C@H]3CC[C@@]21C	-10	5	1	-7	-2	0	.	.
CC(Sc1nnc(-c2ccncc2)n1C)C(=O)NCC1CCCO1 (stereo not drawn)	3	19	0	8	-6	-1	.	.
COc1ccc(C(=O)N/N=C/c2ccc3cccc(O)c3n2)cc1	3	29	-4	23	20*	-4	5	2
CCOc1ccc(C2C(C(C)=O)=C(O)C(=O)N2CCc2c[nH]c3ccccc23)cc1 (stereo not drawn)	0	6	5	-17	22*	-2	29*	-1
O=[N+]([O-])c1ccc(Sc2ccccn2)nc1	-8	-13	1	16	-5	-3	.	.
Cc1ccc(S(=O)(=O)Nc2cc(=O)[nH]c(SCc3ccccc3Cl)n2)cc1	2	14	0	-3	6	11	.	.
O=C(Nc1ccc(-c2nc3ncccc3o2)cc1)c1ccc(Br)o1	27	-17	-2	33	25*	3	7	-5
O=c1cc(CN2CCc3ccccc32)nc2sccn12	-2	22	2	3	24*	-6	31*	-3
Cc1cc(C)cc(NC(=O)c2cccc3c2C(=O)N(C2CCCCC2)C3)c1	-23	17	0	10	0	6	.	.
Cc1ccccc1OCCC(=O)OCC(=O)NC(=O)c1ccccc1	-7	-2	2	-20	22*	.	-1	-5
O=C1Nc2ccccc2/C1=C/c1cnc(-c2ccccc2)[nH]1	30	-26	2	4	35*	-8	35*	-1
C#CCOCCOCCOCCNc1nc(N2CCN(C(=O)CCCCCCCCCCNC(=O)Cn3cc(CCCCCN)nn3)CC2)nc(N2CCN(C(=O)CCCCCCCCCCNC(=O)[C@H]([C@@H](C)CC)n3cc(CCCCN=C(N)N)nn3)CC2)n1	161*	10	3	.	70*	86*	55*	1
C#CCNC(=O)C1=C[C@H](C)C[C@H](OCc2ccc(CO)cc2)O1	-7	12	0	-1	4	.	.	.
Cc1ccccc1C(=O)Nc1ccc(O)c2c(=O)cc(-c3ccccc3Cl)oc12	6	5	2	-10	3	1	.	.
CC(=O)c1ccccc1NC(=O)c1ccc2c(c1)NC(=O)C(C)S2 (stereo not drawn)	4	-37	1	-7	-1	4	.	.
C=CCn1c(SCC(=O)Nc2sccc2C#N)nc2sc(C)c(C)c2c1=O	1	5	0	-5	27*	1	31*	-1
Cc1ccccc1OCCC(=O)OCC(=O)NCCc1ccccc1	-7	2	1	4	-4	-1	.	.
O=C(CNC(=O)c1ccc(Br)o1)NNC(=O)COc1ccccc1Cl	-9	2	-3	.	-6	0	.	.
SMILES	CSC inhib	Mdm2-MdmX inh	PP5 inh	Calb FLC	PP1 inh	Beta cell apopt	PP1 confirm	PP5 inh counter
Cn1c(C(=O)NN)cc2cc(Oc3ccccc3)ccc21	14	27	3	-91	3	0	.	.
O=C1CC(c2cccnc2)c2cc3c(cc2N1)OCCO3 (stereo not drawn)	-2	1	3	1	-1	2	.	.
O=[N+]([O-])c1ccc(N2CCCCC2)c(Cl)c1N1CCCCC1	10	4	1	-10	47*	-5	-2	-3
CCc1ccc(N=C2NC(=O)/C(=C/c3ccc(OCC(=O)O)cc3)S2)cc1	-2	-9	2	2	39*	-3	3	-1
CN(C)/C=C/C(=O)c1ccccc1OCc1cnc(Cl)s1	-16	22	-3	2	-1	-4	.	.
C#CCOCCOCCOCCNc1nc(N2CCN(C(=O)CCCCCCCCCCNC(=O)[C@H]([C@@H](C)CC)n3cc(CCCCCN)nn3)CC2)nc(N2CCN(C(=O)CCCCCCCCCCNC(=O)[C@H]([C@@H](C)CC)n3cc(CCCCN=C(N)N)nn3)CC2)n1	-15	-20	9	.	70*	98*	45*	1
COc1ccc(/C=C/C(=O)c2ccc(OC)cc2OC)cc1	-7	25	1	8	0	-1	.	.
C=CCNC(=S)N1CCN(c2cc3c(cc2F)c(=O)c(C(=O)O)cn3CC)CC1	-11	0	1	-5	20*	-18	9	-4
O=C(Nc1ccc2oc(-c3ccccc3Cl)nc2c1)c1ncn[nH]1	-7	-173	1	46	19*	2	3	-6
CCN(c1ccccc1)S(=O)(=O)c1ccc(C(=O)Nc2nnc(COC)o2)cc1	-10	23	0	41	14	6	.	.
COc1ccc(C)cc1NC(=O)CSc1ccc(-c2sc(C)nc2C)nn1	-6	22	4	-1	5	8	.	.
CCCCN(CC)S(=O)(=O)c1ccc(C(=O)Nc2nnc(CSC)o2)cc1	4	21	2	-5	29*	-2	20*	-1
COc1ccc(-n2c(C(C)n3nc(C)c([N+](=O)[O-])c3C)n[nH]c2=S)cc1 (stereo not drawn)	3	-14	3	4	0	5	.	.
O=C(NCc1n[nH]c(=S)n1-c1ccc(Cl)c(Cl)c1)c1ccc(S(=O)(=O)N2CCOCC2)cc1	-5	-36	1	-1	3	-10	.	.
COC(=O)c1ccccc1NC(=O)c1ccc(COc2cccc3ccccc23)o1	31	4	4	?	25*	.	19*	-1

Screening results: PubChem BioAssay, several laboratories
